# Source: PubChem BioAssay
# The source made the active and inactive calls.
# Experiments:
# [1] = tested on: Plasmodium falciparum Sir2 (PF13_0152, Sir2A); assay: Plasmodium falciparum Sir2A binding compounds – biochemical, small-molecule microarray, 635 nm fluorescence, primary screen (AID 1098); conditions: fluorescence 635 nm, higher = more signal;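 also: score merges spot fluorescence intensity with its signal-to-noise ratio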
# [2] = probe aDKK1 binding to arrayed compounds – biochemical, biotinylated probe, 635/667 nm fluorescence, primary screen (AID 1099); conditions: small-molecule microarray, higher = more signal;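 also: score merges 667nm spot fluorescence with signal to noise across triplicate slides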
# [3] = probe aCHRDL2 binding to arrayed compounds – biochemical, biotinylated probe, 635/667 nm fluorescence, primary screen (AID 1100); conditions: small-molecule microarray, higher = more signal
# [4] = change in splice reporter luminescence, either direction, cell-based, HEK293, spliceosome inhibition project, primary screen (AID 1101); conditions: HEK293 splicing luciferase reporter, 24 h, higher = more signal, called active from +8 up or from −8 down;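 also: HEK293 cells carrying a splicing-competent luciferase reporter gene; test concentration not given here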
# [5] = biological target: Fibroblast growth factor 10 (Homo sapiens) (UniProt O15520); assay: compounds binding fibroblast growth factor 10 – biochemical, small-molecule microarray, 635 nm fluorescence, primary screen (AID 1102); conditions: FGF10 binding, fluorescence 635 nm, higher = more signal
# [6] = tested on: glycogen synthase kinase-3 (GSK3A per assay name; protocol says GSK3B); assay: compounds binding glycogen synthase kinase-3 – biochemical, small-molecule microarray, 635 nm fluorescence, GSK3A, primary screen (AID 1103); conditions: fluorescence 635 nm, higher = more signal; also: the record names both GSK3A and GSK3B
# [7] = biological target: Epidermal growth factor receptor (Homo sapiens) (UniProt P00533); assay: compounds binding epidermal growth factor receptor – biochemical, small-molecule microarray, 635 nm fluorescence, primary screen (AID 1104); conditions: EGFR binding, higher = more signal;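 also: score merges 667 nm emission intensity with spot signal to noise over triplicate slides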
# [8] = biological target: Follistatin-related protein 3 (Homo sapiens) (UniProt O95633); assay: compounds binding follistatin-related protein 3 – biochemical, small-molecule microarray, 635 nm fluorescence, primary screen (AID 1105); conditions: FSTL3 binding, higher = more signal;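 also: score merges emission near 667 nm and signal to noise per printed spot across three slides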
# [9] = biological target: Dickkopf-related protein 1 (Homo sapiens) (UniProt O94907); assay: small molecules binding DKK1 protein – biochemical, small-molecule microarray, 635 nm fluorescence scan, primary screen (AID 1106); conditions: higher = more signal;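 also: score merges emission near 667 nm with signal to noise over three replicate slides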
# [10] = tested on: Inhibin beta A chain (activin A); assay: small molecules binding activin A – biochemical, small-molecule microarray, 635 nm fluorescence scan, primary screen (AID 1107); conditions: INHBA, higher = more signal;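 also: mouse activin A protein probed at 4.33 µg/mL on printed slides; score merges bound-protein fluorescence near 667 nm with spot signal-to-noise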
# [11] = tested on: Human papillomavirus type 1a protein E7 (residues 44-93); assay: small molecules binding HPV E7 44-93 – biochemical, small-molecule microarray, residues 44-93, 635 nm fluorescence, primary screen (AID 1108); conditions: fluorescence 635 nm, higher = more signal;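 also: E7 fragment applied at 1 µg/mL in TBST for 1 h at 4 C; score combines spot fluorescence with its signal to noise ratio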
# [12] = hepatitis C replication reporter changes, two-sided – Huh7 cells, luciferase reporter, HCV replication inhibitor project, primary screen (AID 1109); conditions: Huh7 HCV replicon luciferase reporter, 48 h; higher = more signal;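 also: huh7 hepatoma cells harbouring a luciferase neomycin HCV replicon reporter; luciferase luminescence as measure of HCV replicon replication; test concentration not given here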
# [13] = biological target: Left-right determination factor 2 (Homo sapiens) (UniProt O00292); assay: small molecules binding LEFTY2 protein – biochemical, small-molecule microarray, 635 nm fluorescence scan, primary screen (AID 1110); conditions: higher = more signal
# [14] = biological target: Calmodulin-1 (Homo sapiens) (UniProt P0DP23); assay: small molecules binding calmodulin-1 with EGTA – biochemical, small-molecule microarray, Cy5-labelled CALM1, profiling panel (AID 1111); conditions: Cy5-CALM1 binding fluorescence, higher = more signal;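 also: labelled calmodulin applied in Tris saline Tween buffer holding calcium plus EGTA and DTT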
# [15] = biological target: Calmodulin-1 (Homo sapiens) (UniProt P0DP23); assay: small molecules binding Ca-loaded calmodulin-1 – biochemical, small-molecule microarray, Cy5-labelled CALM1, plus calcium, artefact control for SMM control-protein annotation, profiling panel (AID 1112); conditions: Cy5-CALM1 binding fluorescence, higher = more signal;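 also: score merges spot fluorescence with signal to noise from triplicate slides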
# [16] = probe aWnt5a binding to arrayed compounds – biochemical, biotinylated probe, 635/667 nm fluorescence, primary screen (AID 1113); conditions: small-molecule microarray, higher = more signal;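 also: score merges 667 nm fluorescence intensity with signal-to-noise per printed feature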
# [17] = probe aShh binding to arrayed compounds – biochemical, biotinylated probe, 635/667 nm fluorescence, primary screen (AID 1114); conditions: small-molecule microarray, higher = more signal;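 also: probe is biotin-labelled aShh protein from a stem cell growth factor screen; measures binding of labelled protein to compounds printed on the slide; score merges feature fluorescence at 667 nm with signal-to-noise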
# [18] = probe aNog binding to arrayed compounds – biochemical, biotinylated probe, 635/667 nm fluorescence, primary screen (AID 1115); conditions: small-molecule microarray, higher = more signal;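 also: probe is biotinylated aNog protein used at 0.15 µg/mL for 1 h at 4 C; z-score combines 667 nm fluorescence of each spot with its signal to noise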
# [19] = biological target: Torsin-1A-interacting protein 1 (Homo sapiens) (UniProt Q5JTV8); assay: compound microarray binding of lysate hLAP1 – cell lysate, small-molecule microarray, COS7 lysate, 635/667 nm fluorescence, primary screen (AID 1116); conditions: 635 nm fluorescence, higher = more signal
# [20] = biological target: Alpha-bungarotoxin (Bungarus multicinctus) (UniProt P60615); assay: compounds binding labelled alpha-BTX control protein – biochemical, small-molecule microarray, Alexa647 label, 635/667 nm fluorescence, artefact control for SMM control protein annotation, profiling panel (AID 1117); conditions: alpha-BTX-A647 binding fluorescence, higher = more signal
# Sequence of Alpha-bungarotoxin (Bungarus multicinctus) (P60615 whole entry, looked up): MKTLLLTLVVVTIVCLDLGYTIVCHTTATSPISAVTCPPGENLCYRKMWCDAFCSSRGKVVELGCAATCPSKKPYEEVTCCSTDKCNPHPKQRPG
# Sequence of Dickkopf-related protein 1 (Homo sapiens) (O94907 whole entry, looked up): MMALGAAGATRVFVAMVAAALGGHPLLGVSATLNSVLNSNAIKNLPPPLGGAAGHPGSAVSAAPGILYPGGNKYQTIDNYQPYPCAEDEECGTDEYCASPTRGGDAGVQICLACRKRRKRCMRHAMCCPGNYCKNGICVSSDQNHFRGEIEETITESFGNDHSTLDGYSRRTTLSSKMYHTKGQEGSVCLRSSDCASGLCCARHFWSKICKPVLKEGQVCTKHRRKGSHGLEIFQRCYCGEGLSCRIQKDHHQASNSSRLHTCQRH
# Sequence of Epidermal growth factor receptor (Homo sapiens) (P00533 whole entry, looked up): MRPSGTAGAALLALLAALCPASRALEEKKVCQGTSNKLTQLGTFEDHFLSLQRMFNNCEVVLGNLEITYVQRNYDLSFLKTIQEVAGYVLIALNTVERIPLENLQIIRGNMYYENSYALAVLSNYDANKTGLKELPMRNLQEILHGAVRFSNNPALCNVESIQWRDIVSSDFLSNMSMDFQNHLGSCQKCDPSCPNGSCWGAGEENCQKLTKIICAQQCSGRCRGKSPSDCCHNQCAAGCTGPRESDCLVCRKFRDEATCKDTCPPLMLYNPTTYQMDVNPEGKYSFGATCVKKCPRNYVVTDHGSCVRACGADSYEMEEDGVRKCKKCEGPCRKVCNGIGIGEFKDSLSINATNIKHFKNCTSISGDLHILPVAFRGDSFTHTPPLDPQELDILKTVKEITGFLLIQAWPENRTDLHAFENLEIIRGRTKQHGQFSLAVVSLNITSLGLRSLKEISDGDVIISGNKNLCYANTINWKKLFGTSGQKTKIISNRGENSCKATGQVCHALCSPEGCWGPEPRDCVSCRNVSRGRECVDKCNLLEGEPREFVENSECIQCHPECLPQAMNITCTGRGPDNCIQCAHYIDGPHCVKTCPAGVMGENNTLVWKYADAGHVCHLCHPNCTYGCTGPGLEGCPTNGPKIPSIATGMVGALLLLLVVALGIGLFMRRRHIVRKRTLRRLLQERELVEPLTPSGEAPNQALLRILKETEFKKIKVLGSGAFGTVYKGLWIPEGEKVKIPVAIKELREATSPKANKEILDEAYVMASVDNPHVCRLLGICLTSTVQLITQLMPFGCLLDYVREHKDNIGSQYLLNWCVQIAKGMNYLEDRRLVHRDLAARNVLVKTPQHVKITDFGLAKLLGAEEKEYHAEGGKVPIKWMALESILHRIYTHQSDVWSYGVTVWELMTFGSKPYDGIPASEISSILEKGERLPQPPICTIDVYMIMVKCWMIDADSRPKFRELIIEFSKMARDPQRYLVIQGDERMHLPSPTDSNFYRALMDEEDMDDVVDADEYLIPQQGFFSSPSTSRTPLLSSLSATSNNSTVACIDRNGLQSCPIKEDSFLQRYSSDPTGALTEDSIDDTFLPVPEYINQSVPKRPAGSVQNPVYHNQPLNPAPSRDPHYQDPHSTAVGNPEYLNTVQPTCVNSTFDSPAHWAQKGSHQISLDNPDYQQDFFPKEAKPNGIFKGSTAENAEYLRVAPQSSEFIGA
# Sequence of Fibroblast growth factor 10 (Homo sapiens) (O15520 whole entry, looked up): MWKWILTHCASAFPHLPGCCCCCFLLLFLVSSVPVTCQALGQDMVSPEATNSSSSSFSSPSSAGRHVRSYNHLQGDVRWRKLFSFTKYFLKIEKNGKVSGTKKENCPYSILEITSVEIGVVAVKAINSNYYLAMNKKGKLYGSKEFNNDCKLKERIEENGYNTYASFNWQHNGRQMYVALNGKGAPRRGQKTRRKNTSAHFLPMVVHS
# Sequence of Follistatin-related protein 3 (Homo sapiens) (O95633 whole entry, looked up): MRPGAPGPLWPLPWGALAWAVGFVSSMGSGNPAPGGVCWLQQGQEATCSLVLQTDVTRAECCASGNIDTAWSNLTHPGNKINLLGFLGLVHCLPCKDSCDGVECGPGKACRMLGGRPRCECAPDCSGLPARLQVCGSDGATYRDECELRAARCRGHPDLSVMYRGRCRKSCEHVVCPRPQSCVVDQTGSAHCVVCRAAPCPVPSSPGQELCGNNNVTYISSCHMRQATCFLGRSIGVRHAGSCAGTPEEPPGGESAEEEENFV
# Sequence of Left-right determination factor 2 (Homo sapiens) (O00292 whole entry, looked up): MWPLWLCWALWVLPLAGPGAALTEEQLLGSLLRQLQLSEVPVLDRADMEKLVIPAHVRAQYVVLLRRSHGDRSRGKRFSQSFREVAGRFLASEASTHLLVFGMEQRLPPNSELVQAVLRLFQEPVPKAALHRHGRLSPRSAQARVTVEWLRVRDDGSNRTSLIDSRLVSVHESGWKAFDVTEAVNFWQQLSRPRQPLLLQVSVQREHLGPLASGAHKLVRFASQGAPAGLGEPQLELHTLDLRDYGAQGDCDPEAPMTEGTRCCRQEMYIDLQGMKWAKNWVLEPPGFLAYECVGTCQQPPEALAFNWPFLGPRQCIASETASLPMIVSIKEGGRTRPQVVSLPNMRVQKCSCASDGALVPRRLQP
# Sequence of Torsin-1A-interacting protein 1 (Homo sapiens) (Q5JTV8 whole entry, looked up): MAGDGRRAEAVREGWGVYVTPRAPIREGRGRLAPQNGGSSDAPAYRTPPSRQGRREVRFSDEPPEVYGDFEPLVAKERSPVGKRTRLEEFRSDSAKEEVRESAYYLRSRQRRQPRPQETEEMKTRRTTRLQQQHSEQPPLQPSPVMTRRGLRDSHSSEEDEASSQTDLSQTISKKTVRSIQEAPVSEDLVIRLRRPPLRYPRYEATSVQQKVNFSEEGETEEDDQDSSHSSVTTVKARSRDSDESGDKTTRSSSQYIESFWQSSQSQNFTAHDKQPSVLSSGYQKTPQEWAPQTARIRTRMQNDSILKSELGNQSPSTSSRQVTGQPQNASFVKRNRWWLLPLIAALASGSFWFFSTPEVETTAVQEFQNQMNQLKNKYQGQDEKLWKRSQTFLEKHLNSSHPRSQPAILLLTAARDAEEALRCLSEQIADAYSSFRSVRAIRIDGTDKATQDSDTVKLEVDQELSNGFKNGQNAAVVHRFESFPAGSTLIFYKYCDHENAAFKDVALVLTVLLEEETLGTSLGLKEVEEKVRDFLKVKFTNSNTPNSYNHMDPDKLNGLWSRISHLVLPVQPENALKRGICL
SMILES,composite z-score [1],composite z-score [2],composite z-score [3],z-score [4],composite z-score [5],composite z-score [6],composite z-score [7],composite z-score [8],composite z-score [9],composite z-score [10],composite z-score [11],z-score [12],composite z-score [13],composite z-score [14],composite z-score [15],composite z-score [16],composite z-score [17],composite z-score [18],composite z-score [19],composite z-score [20]
C=CC[C@@H]1C=C[C@H](ON=C(C)CCC(=O)OC[C@H]2O[C@H](c3ccccc3)C=C[C@@H]2Oc2ccc(OC)cc2)[C@@H](CO)O1,0.892,-0.347,-0.524,-0.393 (inactive),-0.196,-0.855,-0.382,-0.532,0.0305,0.837,-0.0821,-1.54,-0.189,-0.725,-0.878,-0.152,-0.221,-0.158,0.106,-0.55
CO[C@@H]1COC(=O)CC=C[C@@H](C)[C@@H]2C=C[C@H](O)[C@@H](COC(=O)CC=C[C@H]1C)O2,0.643,-0.438,-1.25,-0.383 (inactive),0.602,1.02,1.2,1.52,1.66,1.73,-0.913,0.0581,1.5,-1.12,-2.14,-0.224,-0.0146,-0.349,0.27,0.149
